Measured values published in PubChem BioAssay.
Values joined by “and” are separate entries in the source; they are usually repeats but may differ in a detail not shown here. Equal values may be shown once. Active and inactive are the calls of the source. Unless noted, the rule behind the calls is not given here.

Key:
[1] = system: Wnt5a (protein binding on small-molecule microarray); assay: Wnt5a binders on small-molecule microarray, primary screen, biophysical, 635/667 nm fluorescence (AID 1142); details: 635 nm fluorescence, higher = more signal;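 note: fluorescence read at 667 nm with signal to noise per printed feature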
[2] = cell viability in Huh7 cells, primary screen, cytotoxicity control for HCV replication inhibitor project, CellTiter-Glo luminescence, basal, 48 h (AID 1143); details: Huh7 HCV replicon, higher = more signal, called active from +8 up or from −8 down;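 note: Huh7 hepatoma cells carrying a hepatitis C replication reporter with no stimulus; test concentration not given here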
[3] = P. aeruginosa biofilm formation inhibitors, primary screen, PAO1 strain, BacTiter-Glo luminescence, LB-PBS (AID 1144); details: 12 h, higher = more signal
[4] = CREB reporter modulators without forskolin, primary screen, cell-based, PC12, CRE-LacZ reporter, unstimulated (AID 1145); details: no forskolin, luminescence, 4.5 h, higher = more signal, called active from +8 up or from −8 down
[5] = CREB reporter modulators under forskolin, primary screen, cell-based, PC12, CRE-LacZ reporter, forskolin-stimulated (AID 1146); details: luminescence, 4.5 h, higher = more signal, called active from +8 up or from −8 down;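 note: PC12 cells with 6xCRE LacZ reporter stimulated by forskolin 10 µM; beta-galactosidase reporter signal reflecting CREB driven transcription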
[6] = molecular target: Streptavidin (Streptomyces avidinii) (UniProt P22629); assay: streptavidin binders on small-molecule microarray, primary screen, artefact control for SMM compound annotation, biophysical, 635/667 nm fluorescence (AID 1147); details: streptavidin binding, higher = more signal;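 note: signal reflects streptavidin binding to arrayed compounds as a control protein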
Sequence of Streptavidin (Streptomyces avidinii) (P22629 whole entry, looked up): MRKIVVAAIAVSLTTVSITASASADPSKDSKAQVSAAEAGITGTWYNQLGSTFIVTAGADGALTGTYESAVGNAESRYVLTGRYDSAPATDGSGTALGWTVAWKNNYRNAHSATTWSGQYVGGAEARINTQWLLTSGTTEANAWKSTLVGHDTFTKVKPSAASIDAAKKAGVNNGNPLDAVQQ

[7] = small-molecule binders of probe aInhba, primary screen, biochemical, small-molecule microarray, 635/667 nm fluorescence (AID 1148); details: higher = more signal;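 note: score merges 667nm spot fluorescence with signal-to-noise for antibody binding to printed compounds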
Torsin-1A (Homo sapiens) [8] = molecular target: Torsin-1A (Homo sapiens) (UniProt O14656); assay: torsin A binders from cell lysate, primary screen, small-molecule microarray, wild-type, 635/667 nm (AID 1149); details: COS7 hTOR1A-WT lysate, 635 nm fluorescence, higher = more signal
Sequence of Torsin-1A (Homo sapiens) (O14656 whole entry, looked up): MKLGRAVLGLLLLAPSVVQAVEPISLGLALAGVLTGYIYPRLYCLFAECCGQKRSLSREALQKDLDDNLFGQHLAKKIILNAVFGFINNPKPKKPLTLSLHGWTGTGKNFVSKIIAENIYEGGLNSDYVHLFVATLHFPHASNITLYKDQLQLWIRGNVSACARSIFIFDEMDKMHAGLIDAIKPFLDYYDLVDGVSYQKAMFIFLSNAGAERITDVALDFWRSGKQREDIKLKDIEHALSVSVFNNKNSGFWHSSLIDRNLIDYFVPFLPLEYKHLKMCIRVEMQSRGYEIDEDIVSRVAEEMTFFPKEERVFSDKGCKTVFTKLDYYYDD

Torsin-1A (Homo sapiens) [9] = molecular target: Torsin-1A (Homo sapiens) (UniProt O14656); assay: small-molecule binders of mutant TOR1A in lysate, primary screen, cell lysate, small-molecule microarray, COS7 lysate, 635/667 nm fluorescence (AID 1150); details: COS7 hTOR1A mutant lysate, 635 nm fluorescence, higher = more signal;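 note: score pools 667 nm emission and signal to noise measuring lysate protein binding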
[10] = system: Sonic hedgehog protein (Shh); assay: small-molecule binders of Shh protein, primary screen, biochemical, small-molecule microarray, 635/667 nm fluorescence (AID 1151); details: small-molecule microarray binding, 635 nm fluorescence; higher = more signal;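 note: Shh protein binding to compounds spotted on small-molecule microarray slides; score combines spot fluorescence intensity with signal-to-noise across triplicate slides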
[11] = E. coli DRC41 culture turbidity changes, primary screen, E. coli filamentation inducer project, strain DRC41, OD650, 48 h (AID 1152);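 note: E. coli MC1000 strain DRC41 lacking acrAB efflux pump and sulA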; details: E. coli DRC41 (acrAB sulA), higher = more signal, called active from +8 up or from −8 down
[12] = small-molecule binders of probe aLefty1, primary screen, biochemical, small-molecule microarray, 635/667 nm fluorescence (AID 1153); details: higher = more signal;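 note: score merges spot fluorescence with signal-to-noise ratio from the scanned slide images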
[13] = PSAC antagonists in infected red cells, primary screen, cell-based, P. falciparum Indochina, OD700, 1 h (AID 1154); details: P. falciparum Indochina infected RBC osmotic lysis, higher = more signal, called active from +8 up or from −8 down
[14] = PSAC antagonists in infected red cells, primary screen, cell-based, P. falciparum Indochina, OD700, 2 h (AID 1155);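 note: lysis reports solute entry through the parasite surface anion channel PSAC; channel blockers reduce lysis of infected cells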; details: P. falciparum Indochina infected erythrocytes, osmotic lysis OD700; higher = more signal, called active from +8 up or from −8 down
[15] = osmotic lysis modulators in infected erythrocytes, primary screen, PSAC antagonist project, cell-based, P. falciparum Indochina, OD700, 3 h (AID 1156); details: higher = more signal, called active from +8 up or from −8 down
[16] = PSAC antagonists in infected red cells, primary screen, cell-based, P. falciparum Indochina, OD700, 18 h (AID 1157); details: P. falciparum Indochina infected erythrocytes, osmotic lysis OD700, 18 h; higher = more signal, called active from +8 up or from −8 down
[17] = modulators of S6 phosphorylation in cells, primary screen, cell-based, A549, cytoblot, luminescence, serum-stimulated (AID 1158); details: A549 phospho-S6 cytoblot, 5 h, higher = more signal;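 note: serum-stimulated A549 lung adenocarcinoma cells; signal is phosphorylated S6 detected by cytoblot immunostaining with HRP secondary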
[18] = molecular target: NADPH oxidase 2 (Homo sapiens) (UniProt P04839); assay: NOX2-dependent H2O2 signal modulators, primary screen, NOX inhibitor project, cell-based, HEK293-NOX2, PMA-stimulated, Amplex Red fluorescence (AID 1159); details: 45 min, higher = more signal, called active from +8 up or from −8 down; note: test concentration not given here
Sequence of NADPH oxidase 2 (Homo sapiens) (P04839 whole entry, looked up): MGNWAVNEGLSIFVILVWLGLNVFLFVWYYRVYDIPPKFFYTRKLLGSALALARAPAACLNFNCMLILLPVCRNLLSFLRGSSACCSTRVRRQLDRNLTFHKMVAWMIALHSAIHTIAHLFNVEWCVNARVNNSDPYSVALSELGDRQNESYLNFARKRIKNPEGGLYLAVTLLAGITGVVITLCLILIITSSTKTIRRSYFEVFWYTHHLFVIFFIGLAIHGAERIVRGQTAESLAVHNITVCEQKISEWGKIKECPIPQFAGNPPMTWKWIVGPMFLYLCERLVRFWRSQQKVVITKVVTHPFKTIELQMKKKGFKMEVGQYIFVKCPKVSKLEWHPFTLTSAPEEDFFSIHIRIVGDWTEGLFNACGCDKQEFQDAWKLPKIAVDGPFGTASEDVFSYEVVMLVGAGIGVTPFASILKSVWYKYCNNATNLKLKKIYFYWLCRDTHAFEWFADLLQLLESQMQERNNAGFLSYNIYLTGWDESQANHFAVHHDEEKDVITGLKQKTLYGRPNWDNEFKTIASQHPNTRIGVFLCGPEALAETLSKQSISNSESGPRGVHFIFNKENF

[19] = molecular target: NADPH oxidase 4 (Homo sapiens) (UniProt Q9NPH5); assay: NOX4-dependent H2O2 signal modulators, primary screen, NOX inhibitor project, cell-based, HEK293-NOX4, tetracycline-induced, Amplex Red fluorescence (AID 1160); details: 45 min, higher = more signal, called active from +8 up or from −8 down
Sequence of NADPH oxidase 4 (Homo sapiens) (Q9NPH5 whole entry, looked up): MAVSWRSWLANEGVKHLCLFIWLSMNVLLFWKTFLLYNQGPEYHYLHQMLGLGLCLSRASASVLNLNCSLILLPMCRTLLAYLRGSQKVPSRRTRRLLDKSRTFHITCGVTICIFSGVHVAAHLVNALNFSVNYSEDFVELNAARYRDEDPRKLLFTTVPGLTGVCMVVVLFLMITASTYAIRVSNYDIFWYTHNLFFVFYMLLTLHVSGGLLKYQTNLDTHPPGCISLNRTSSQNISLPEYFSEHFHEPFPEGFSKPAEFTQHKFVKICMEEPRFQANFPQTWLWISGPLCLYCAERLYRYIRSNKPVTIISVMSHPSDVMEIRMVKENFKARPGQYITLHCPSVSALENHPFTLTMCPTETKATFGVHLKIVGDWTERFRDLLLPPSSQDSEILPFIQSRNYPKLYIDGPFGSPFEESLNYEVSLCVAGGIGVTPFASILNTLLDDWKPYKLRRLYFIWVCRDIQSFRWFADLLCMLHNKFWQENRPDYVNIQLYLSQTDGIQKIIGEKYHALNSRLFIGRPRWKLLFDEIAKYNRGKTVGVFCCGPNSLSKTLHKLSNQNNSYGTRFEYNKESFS

[20] = molecular target: NADPH oxidase 5 (Homo sapiens) (UniProt Q96PH1); assay: NOX5-dependent H2O2 signal modulators, primary screen, NOX inhibitor project, cell-based, HEK293-NOX5, Amplex Red fluorescence (AID 1161); details: HEK293-NOX5, ionomycin, 45 min, higher = more signal
Sequence of NADPH oxidase 5 (Homo sapiens) (Q96PH1 whole entry, looked up): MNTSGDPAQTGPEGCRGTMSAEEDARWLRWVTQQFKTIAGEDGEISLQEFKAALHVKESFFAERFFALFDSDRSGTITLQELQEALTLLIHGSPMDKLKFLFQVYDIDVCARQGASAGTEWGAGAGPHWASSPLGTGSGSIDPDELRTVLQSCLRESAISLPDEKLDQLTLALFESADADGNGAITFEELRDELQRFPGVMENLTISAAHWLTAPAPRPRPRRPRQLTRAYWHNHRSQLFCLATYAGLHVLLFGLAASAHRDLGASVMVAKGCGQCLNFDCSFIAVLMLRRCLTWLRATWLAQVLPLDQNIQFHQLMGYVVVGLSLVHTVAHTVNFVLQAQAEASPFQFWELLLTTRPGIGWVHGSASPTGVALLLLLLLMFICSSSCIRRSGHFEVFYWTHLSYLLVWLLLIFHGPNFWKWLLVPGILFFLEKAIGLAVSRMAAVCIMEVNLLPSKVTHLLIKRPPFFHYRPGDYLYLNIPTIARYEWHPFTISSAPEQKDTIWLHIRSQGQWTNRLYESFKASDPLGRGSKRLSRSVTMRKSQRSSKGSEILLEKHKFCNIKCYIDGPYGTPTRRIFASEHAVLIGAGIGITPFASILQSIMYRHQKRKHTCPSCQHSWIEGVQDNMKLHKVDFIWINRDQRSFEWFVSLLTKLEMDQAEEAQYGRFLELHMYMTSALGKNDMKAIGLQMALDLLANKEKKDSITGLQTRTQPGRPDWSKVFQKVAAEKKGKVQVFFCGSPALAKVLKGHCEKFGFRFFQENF

CO[C@H]1COC(=O)CC=C[C@@H](C)COC(=O)[C@H](CCSC)NC(=O)CC=C[C@@H]1C
composite z-score [1]: 0.748 and 0.382 | z-score [2]: -1.11 (inactive) and -1.94 (inactive) | z-score [3]: -0.2 (inactive) | z-score [4]: -0.473 (inactive) and 0.882 (inactive) | z-score [5]: -0.367 (inactive) and -0.742 (inactive) | composite z-score [6]: -0.909 and -1.04 | composite z-score [7]: -0.0645 and -0.341 | composite z-score (Torsin-1A (Homo sapiens) [8]): 3.27 and 3.04 | composite z-score (Torsin-1A (Homo sapiens) [9]): 3.74 and 3.09 | composite z-score [10]: 1.74 and 2.35 | z-score [11]: -0.949 (inactive) and -0.0368 (inactive) | composite z-score [12]: -0.188 and 0.32 | z-score [13]: -0.304 (inactive) and 0.171 (inactive) | z-score [14]: -0.237 (inactive) and 0.588 (inactive) | z-score [15]: -0.425 (inactive) and -0.189 (inactive) | z-score [16]: 0.256 (inactive) and -0.0409 (inactive) | z-score [17]: 0.676 and 0.163 | z-score [18]: 1.07 (inactive) and -1.99 (inactive) | z-score [19]: -0.824 (inactive) and 0.413 (inactive) | z-score [20]: -0.812 and -0.479

CO[C@@H]1COC(=O)[C@H](Cc2ccccc2)NC(=O)CC=C[C@@H](C)[C@H](OC)COC(=O)[C@@H](C)NC(=O)CC=C[C@H]1C
composite z-score [1]: -0.21 and 0.189 | z-score [2]: -0.656 (inactive) and -1.53 (inactive) | z-score [4]: 0.345 (inactive) and -0.39 (inactive) | z-score [5]: -0.95 (inactive) and -1.65 (inactive) | composite z-score [6]: -0.0436 and -0.304 | composite z-score [7]: -0.0986 and -0.319 | composite z-score (Torsin-1A (Homo sapiens) [8]): 1.37 and 0.668 | composite z-score (Torsin-1A (Homo sapiens) [9]): 0.671 and 0.335 | composite z-score [10]: 2.07 and 1.98 | z-score [11]: -0.582 (inactive) and 0.887 (inactive) | composite z-score [12]: -0.0536 and -0.425 | z-score [13]: -0.712 (inactive) and -0.142 (inactive) | z-score [14]: -0.999 (inactive) and -0.463 (inactive) | z-score [15]: 0.932 (inactive) and 0.0469 (inactive) | z-score [16]: -2.07 (inactive) and -1.44 (inactive) | z-score [17]: 0.758 and 0.682 | z-score [18]: 0.0254 (inactive) and -0.582 (inactive) | z-score [19]: 0.859 (inactive) and 0.551 (inactive) | z-score [20]: -0.106 and 0.66

C=C[C@@H](OC)[C@H](O)c1ccc(OCCO)cc1
composite z-score [1]: -0.825 and -0.361 | z-score [2]: 0.423 (inactive) and -2.25 (inactive) | z-score [3]: -0.765 (inactive) and -0.622 (inactive) | z-score [4]: -0.883 (inactive) and -0.184 (inactive) | z-score [5]: -0.812 (inactive) and -1.15 (inactive) | composite z-score [6]: -0.912 and -1.1 | composite z-score [7]: -0.271 and -0.128 | composite z-score (Torsin-1A (Homo sapiens) [8]): -1.95 and -1.96 | composite z-score (Torsin-1A (Homo sapiens) [9]): -2.39 and -0.212 | composite z-score [10]: 0.18 and -0.247 | z-score [11]: -0.368 (inactive) and 2.73 (inactive) | composite z-score [12]: -0.0984 and -0.53 | z-score [13]: -0.167 (inactive) and 1.57 (inactive) | z-score [14]: 0.139 (inactive) and -0.317 (inactive) | z-score [15]: -0.123 (inactive) and -0.29 (inactive) | z-score [16]: 0.278 (inactive) and -0.993 (inactive) | z-score [17]: -0.424 and 2.8 | z-score [18]: -0.394 (inactive) and -0.426 (inactive) | z-score [19]: -0.164 (inactive) and -0.249 (inactive) | z-score [20]: -0.743 and -1.57

O=C(NN=C1C[C@@H](O)[C@@H](O)[C@@H]2[C@@H]3C(=O)N(Cc4ccc5c(c4)OCO5)C(=O)[C@@H]3CC[C@H]12)OCc1ccccc1
composite z-score [1]: 0.627 | z-score [2]: 0.0294 (inactive) | z-score [3]: 1.54 (inactive) | z-score [4]: -1.29 (inactive) | z-score [5]: 0.383 (inactive) | composite z-score [6]: -0.872 | composite z-score [7]: -0.0245 | composite z-score (Torsin-1A (Homo sapiens) [8]): 2.05 | composite z-score (Torsin-1A (Homo sapiens) [9]): 0.392 | composite z-score [10]: -0.858 | z-score [11]: 1.2 (inactive) | composite z-score [12]: 0.126 | z-score [13]: 37 (active) | z-score [14]: 14.8 (active) | z-score [15]: 0.833 (inactive) | z-score [16]: 1.24 (inactive) | z-score [17]: -0.241 | z-score [18]: -1.32 (inactive) | z-score [19]: 0.0354 (inactive) | z-score [20]: 0.664

COC(=O)C1=C(C)N(Cc2ccccc2)C2=C3C(=O)N(C)C(=O)[C@@H]3[C@@](O)(C(=O)OC)C(=O)N2[C@@H]1c1ccccc1
composite z-score [1]: 0.147 and 0.126 | z-score [2]: 0.961 (inactive) and -0.294 (inactive) | z-score [3]: -0.153 (inactive) and -0.448 (inactive) | z-score [4]: 2.18 (inactive) and 0.992 (inactive) | z-score [5]: -0.152 (inactive) and -0.755 (inactive) | composite z-score [6]: 0.378 and 0.131 | composite z-score [7]: 0.038 and 0.0173 | composite z-score (Torsin-1A (Homo sapiens) [8]): 0.154 and 0.161 | composite z-score (Torsin-1A (Homo sapiens) [9]): 0.491 and 0.207 | composite z-score [10]: -0.004 and 0.436 | z-score [11]: 0.71 (inactive) and -0.313 (inactive) | composite z-score [12]: 0.0341 and 0.0278 | z-score [13]: -0.188 (inactive) and -1.06 (inactive) | z-score [14]: -0.215 (inactive) and -1.49 (inactive) | z-score [15]: -0.745 (inactive) and -0.379 (inactive) | z-score [16]: -0.339 (inactive) and -1.77 (inactive) | z-score [17]: -0.137 and 1.48 | z-score [18]: 1.13 (inactive) and -0.926 (inactive) | z-score [19]: 0.507 (inactive) and 0.254 (inactive) | z-score [20]: -0.0308 and 0.418
